Columns and labels:
[1] = molecular target: T1, Ephrin type-B receptor 2 (Homo sapiens) (UniProt P29323); details: at 1 µM
T1 sequence (whole entry): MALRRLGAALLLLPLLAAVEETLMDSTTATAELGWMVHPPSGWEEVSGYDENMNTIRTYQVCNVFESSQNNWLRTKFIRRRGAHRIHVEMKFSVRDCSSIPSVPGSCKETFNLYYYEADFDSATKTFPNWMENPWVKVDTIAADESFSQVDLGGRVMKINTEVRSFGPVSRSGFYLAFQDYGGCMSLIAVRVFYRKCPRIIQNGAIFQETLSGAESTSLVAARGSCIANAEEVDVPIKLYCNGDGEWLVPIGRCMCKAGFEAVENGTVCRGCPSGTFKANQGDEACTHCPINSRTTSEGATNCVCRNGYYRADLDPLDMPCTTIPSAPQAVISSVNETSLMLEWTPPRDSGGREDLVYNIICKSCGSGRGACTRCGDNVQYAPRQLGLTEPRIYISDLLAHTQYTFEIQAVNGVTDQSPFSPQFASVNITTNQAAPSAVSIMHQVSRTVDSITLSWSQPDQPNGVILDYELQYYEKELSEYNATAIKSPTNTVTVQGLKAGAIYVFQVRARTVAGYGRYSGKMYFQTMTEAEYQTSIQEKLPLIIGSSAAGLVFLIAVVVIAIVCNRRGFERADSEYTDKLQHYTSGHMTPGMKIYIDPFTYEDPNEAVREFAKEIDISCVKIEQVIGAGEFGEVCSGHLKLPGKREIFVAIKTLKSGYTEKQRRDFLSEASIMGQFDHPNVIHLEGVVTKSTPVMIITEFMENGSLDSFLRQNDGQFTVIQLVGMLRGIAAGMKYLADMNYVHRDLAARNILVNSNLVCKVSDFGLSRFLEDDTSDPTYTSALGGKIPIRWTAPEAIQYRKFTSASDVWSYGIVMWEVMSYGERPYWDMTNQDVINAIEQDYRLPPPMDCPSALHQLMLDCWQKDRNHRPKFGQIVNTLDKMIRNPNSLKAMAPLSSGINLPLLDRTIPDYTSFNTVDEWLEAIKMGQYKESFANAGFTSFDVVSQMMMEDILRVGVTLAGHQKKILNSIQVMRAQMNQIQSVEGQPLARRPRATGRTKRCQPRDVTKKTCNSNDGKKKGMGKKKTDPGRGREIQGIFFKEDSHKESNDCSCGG

[2] = molecular target: T2, Ephrin type-B receptor 3 (Homo sapiens) (UniProt P54753); details: at 0.1 µM
T2 sequence (whole entry): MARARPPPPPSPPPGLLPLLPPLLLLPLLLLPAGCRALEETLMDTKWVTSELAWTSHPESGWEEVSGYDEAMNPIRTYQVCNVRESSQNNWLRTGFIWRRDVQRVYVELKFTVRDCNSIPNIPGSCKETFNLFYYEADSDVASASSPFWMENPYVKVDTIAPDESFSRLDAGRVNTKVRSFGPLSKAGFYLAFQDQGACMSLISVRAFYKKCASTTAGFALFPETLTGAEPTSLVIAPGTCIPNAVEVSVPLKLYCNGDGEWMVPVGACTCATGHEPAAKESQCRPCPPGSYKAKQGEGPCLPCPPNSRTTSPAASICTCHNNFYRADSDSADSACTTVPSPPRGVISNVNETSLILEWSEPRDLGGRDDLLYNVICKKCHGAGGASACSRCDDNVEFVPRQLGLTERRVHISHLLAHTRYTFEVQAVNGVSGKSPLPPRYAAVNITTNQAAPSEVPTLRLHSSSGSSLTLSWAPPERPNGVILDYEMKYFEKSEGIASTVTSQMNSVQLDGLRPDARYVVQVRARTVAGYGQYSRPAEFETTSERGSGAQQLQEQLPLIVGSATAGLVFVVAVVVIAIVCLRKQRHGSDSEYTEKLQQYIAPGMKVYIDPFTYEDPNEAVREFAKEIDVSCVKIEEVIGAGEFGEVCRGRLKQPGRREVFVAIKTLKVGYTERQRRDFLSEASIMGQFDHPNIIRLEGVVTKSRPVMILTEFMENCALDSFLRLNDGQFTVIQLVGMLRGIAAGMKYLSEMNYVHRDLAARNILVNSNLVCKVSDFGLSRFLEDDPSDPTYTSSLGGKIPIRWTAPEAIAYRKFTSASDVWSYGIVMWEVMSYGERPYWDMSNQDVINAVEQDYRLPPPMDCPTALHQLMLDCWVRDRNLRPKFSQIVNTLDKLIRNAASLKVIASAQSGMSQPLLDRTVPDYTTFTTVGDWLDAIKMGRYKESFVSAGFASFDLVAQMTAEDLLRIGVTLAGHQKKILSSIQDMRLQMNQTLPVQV

[3] = molecular target: T2, Ephrin type-B receptor 3 (Homo sapiens); details: at 1 µM
[4] = molecular target: T3, Ephrin type-B receptor 4 (Homo sapiens) (UniProt P54760); details: at 0.1 µM
T3 sequence (whole entry): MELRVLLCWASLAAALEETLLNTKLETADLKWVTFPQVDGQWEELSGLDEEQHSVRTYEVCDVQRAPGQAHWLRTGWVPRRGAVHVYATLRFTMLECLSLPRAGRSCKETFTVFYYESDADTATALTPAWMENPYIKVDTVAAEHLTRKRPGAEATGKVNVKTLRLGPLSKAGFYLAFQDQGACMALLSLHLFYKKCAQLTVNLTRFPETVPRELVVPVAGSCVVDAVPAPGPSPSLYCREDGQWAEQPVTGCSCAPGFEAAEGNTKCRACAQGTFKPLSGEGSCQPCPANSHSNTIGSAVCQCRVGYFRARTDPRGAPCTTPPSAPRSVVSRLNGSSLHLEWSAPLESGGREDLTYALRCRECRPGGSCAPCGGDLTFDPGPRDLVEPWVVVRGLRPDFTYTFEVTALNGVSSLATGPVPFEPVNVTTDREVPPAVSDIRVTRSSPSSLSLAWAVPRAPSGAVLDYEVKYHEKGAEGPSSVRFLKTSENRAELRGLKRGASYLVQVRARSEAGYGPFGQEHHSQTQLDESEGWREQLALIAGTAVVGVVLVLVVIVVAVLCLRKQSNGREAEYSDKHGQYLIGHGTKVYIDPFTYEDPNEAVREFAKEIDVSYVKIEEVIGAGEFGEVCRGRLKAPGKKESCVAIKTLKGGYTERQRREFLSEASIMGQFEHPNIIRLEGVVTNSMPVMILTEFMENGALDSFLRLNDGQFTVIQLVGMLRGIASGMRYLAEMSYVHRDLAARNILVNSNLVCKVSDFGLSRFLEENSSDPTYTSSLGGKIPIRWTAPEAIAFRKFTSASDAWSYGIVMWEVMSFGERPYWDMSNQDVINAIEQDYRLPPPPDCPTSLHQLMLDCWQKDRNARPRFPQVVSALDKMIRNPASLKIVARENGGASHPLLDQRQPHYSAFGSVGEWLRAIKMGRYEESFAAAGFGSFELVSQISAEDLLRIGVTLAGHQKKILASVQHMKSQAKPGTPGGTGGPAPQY

[5] = molecular target: T3, Ephrin type-B receptor 4 (Homo sapiens); details: at 1 µM
[6] = molecular target: Receptor tyrosine-protein kinase erbB-2 (Homo sapiens) (UniProt P04626); details: at 0.1 µM
[7] = molecular target: Receptor tyrosine-protein kinase erbB-2 (Homo sapiens) (UniProt P04626); details: at 1 µM
[8] = molecular target: Receptor tyrosine-protein kinase erbB-4 (Homo sapiens) (UniProt Q15303); details: at 0.1 µM
[9] = molecular target: Receptor tyrosine-protein kinase erbB-4 (Homo sapiens) (UniProt Q15303); details: at 1 µM
[10] = molecular target: Tyrosine-protein kinase Fer (Homo sapiens) (UniProt P16591); details: at 0.1 µM
[11] = molecular target: Tyrosine-protein kinase Fer (Homo sapiens) (UniProt P16591); details: at 1 µM
[12] = molecular target: Tyrosine-protein kinase Fes/Fps (Homo sapiens) (UniProt P07332); details: at 0.1 µM
[13] = molecular target: Tyrosine-protein kinase Fes/Fps (Homo sapiens) (UniProt P07332); details: at 1 µM
[14] = molecular target: Fibroblast growth factor receptor 1 (Homo sapiens) (UniProt P11362); details: at 0.1 µM
[15] = molecular target: Fibroblast growth factor receptor 1 (Homo sapiens) (UniProt P11362); details: at 1 µM
[16] = molecular target: Fibroblast growth factor receptor 2 (Homo sapiens) (UniProt P21802); details: at 0.1 µM
[17] = molecular target: Fibroblast growth factor receptor 2 (Homo sapiens) (UniProt P21802); details: at 1 µM
[18] = molecular target: Fibroblast growth factor receptor 3 (Homo sapiens) (UniProt P22607); details: at 0.1 µM
[19] = molecular target: Fibroblast growth factor receptor 3 (Homo sapiens) (UniProt P22607); details: at 1 µM
[20] = molecular target: Fibroblast growth factor receptor 4 (Homo sapiens) (UniProt P22455); details: at 0.1 µM;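 also: values are mean percent inhibition of FGFR4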

Chain of Receptor tyrosine-protein kinase erbB-2 (Homo sapiens) (P04626 whole entry): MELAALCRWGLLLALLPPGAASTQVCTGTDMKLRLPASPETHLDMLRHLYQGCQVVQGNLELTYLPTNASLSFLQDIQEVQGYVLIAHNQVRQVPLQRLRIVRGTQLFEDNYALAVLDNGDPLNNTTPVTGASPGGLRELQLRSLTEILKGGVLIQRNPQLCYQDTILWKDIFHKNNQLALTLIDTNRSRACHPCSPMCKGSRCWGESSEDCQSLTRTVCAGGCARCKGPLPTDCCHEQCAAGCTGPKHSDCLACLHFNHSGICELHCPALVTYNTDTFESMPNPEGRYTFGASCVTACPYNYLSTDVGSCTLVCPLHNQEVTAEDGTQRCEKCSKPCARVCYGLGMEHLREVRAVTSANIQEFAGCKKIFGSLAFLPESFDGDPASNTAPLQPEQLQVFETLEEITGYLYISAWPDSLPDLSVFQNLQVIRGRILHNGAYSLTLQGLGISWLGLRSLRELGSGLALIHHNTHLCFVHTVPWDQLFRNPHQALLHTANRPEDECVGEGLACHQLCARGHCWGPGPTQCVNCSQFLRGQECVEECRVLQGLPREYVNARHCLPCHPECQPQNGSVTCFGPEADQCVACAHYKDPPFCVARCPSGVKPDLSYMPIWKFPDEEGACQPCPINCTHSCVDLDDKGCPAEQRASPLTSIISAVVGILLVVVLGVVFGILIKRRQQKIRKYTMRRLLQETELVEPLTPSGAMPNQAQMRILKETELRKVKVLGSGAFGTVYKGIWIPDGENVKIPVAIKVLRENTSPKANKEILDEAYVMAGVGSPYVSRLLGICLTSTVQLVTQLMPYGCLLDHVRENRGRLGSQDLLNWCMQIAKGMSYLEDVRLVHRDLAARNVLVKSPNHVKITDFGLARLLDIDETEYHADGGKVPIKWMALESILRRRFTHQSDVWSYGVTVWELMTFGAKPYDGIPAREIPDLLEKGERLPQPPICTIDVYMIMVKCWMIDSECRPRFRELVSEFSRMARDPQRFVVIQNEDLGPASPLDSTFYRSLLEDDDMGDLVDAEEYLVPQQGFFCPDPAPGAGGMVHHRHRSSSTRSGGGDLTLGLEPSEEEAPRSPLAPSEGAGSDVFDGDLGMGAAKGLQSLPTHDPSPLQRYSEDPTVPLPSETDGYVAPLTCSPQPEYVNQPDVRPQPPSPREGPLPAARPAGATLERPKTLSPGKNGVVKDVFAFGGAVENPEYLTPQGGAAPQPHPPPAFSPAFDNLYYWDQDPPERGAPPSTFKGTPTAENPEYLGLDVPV
Chain of Tyrosine-protein kinase Fer (Homo sapiens) (P16591 whole entry, looked up): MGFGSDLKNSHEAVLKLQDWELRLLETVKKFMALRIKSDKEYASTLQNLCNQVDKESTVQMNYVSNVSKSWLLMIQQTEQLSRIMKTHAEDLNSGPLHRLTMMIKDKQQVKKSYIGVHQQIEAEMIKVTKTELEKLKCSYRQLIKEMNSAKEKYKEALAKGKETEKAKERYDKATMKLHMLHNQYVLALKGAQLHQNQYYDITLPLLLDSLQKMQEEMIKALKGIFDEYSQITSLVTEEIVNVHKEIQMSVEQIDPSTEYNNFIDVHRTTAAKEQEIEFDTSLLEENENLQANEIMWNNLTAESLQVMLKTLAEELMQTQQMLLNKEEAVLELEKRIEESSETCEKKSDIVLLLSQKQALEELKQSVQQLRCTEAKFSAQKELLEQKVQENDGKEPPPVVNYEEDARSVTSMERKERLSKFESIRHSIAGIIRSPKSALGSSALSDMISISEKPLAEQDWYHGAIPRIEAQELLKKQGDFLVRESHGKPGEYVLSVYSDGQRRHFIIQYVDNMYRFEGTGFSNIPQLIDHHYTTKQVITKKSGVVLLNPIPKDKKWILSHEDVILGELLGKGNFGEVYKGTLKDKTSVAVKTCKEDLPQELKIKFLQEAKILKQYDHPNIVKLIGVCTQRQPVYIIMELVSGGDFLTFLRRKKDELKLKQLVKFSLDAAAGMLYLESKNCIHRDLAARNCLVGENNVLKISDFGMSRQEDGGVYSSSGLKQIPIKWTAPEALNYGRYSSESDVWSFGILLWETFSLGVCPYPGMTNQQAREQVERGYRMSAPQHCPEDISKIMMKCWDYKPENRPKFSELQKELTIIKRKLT
Chain of Fibroblast growth factor receptor 1 (Homo sapiens) (P11362 22-822 limits assumed): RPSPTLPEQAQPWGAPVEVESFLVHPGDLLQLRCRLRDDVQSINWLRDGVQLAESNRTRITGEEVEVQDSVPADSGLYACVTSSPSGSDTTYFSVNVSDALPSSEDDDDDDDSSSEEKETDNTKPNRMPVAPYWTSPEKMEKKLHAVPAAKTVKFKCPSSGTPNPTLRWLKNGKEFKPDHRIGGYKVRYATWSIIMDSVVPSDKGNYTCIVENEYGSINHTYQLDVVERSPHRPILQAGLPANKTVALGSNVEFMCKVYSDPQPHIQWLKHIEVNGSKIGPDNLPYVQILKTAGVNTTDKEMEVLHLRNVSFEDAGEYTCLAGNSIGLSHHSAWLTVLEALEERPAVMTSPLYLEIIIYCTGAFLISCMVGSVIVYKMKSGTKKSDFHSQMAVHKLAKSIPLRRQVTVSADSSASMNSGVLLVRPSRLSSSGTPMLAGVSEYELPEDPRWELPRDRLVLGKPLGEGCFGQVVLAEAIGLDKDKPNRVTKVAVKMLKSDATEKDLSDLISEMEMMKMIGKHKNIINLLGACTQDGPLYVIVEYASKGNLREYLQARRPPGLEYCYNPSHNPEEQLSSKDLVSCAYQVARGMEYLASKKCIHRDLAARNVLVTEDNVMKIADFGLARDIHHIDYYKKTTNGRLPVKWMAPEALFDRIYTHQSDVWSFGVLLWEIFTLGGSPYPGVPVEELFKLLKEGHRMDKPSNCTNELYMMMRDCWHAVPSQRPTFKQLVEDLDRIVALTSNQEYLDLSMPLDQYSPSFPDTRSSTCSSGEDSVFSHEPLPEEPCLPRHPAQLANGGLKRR
Chain of Tyrosine-protein kinase Fes/Fps (Homo sapiens) (P07332 whole entry): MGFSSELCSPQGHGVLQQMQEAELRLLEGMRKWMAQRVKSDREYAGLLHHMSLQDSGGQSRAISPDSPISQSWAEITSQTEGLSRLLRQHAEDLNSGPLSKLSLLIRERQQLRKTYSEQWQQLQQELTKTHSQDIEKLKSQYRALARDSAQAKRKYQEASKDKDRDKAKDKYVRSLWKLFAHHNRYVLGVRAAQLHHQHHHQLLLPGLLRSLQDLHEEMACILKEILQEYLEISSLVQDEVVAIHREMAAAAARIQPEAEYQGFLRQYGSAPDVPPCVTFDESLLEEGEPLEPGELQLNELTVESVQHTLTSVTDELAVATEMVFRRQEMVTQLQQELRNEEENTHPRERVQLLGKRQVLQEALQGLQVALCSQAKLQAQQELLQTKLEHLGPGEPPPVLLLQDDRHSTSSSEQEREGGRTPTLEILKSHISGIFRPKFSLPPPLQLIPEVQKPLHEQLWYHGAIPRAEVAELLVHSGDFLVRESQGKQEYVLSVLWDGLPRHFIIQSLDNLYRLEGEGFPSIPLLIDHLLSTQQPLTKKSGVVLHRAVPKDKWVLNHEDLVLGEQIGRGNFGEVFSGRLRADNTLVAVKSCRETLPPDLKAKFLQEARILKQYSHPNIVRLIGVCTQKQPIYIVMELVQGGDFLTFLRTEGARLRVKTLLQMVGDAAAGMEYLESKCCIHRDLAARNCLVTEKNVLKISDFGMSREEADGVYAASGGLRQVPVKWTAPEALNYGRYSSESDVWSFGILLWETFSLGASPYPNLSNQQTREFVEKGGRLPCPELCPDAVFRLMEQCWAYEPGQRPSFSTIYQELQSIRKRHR
Chain of Fibroblast growth factor receptor 2 (Homo sapiens) (P21802 22-821 limits assumed): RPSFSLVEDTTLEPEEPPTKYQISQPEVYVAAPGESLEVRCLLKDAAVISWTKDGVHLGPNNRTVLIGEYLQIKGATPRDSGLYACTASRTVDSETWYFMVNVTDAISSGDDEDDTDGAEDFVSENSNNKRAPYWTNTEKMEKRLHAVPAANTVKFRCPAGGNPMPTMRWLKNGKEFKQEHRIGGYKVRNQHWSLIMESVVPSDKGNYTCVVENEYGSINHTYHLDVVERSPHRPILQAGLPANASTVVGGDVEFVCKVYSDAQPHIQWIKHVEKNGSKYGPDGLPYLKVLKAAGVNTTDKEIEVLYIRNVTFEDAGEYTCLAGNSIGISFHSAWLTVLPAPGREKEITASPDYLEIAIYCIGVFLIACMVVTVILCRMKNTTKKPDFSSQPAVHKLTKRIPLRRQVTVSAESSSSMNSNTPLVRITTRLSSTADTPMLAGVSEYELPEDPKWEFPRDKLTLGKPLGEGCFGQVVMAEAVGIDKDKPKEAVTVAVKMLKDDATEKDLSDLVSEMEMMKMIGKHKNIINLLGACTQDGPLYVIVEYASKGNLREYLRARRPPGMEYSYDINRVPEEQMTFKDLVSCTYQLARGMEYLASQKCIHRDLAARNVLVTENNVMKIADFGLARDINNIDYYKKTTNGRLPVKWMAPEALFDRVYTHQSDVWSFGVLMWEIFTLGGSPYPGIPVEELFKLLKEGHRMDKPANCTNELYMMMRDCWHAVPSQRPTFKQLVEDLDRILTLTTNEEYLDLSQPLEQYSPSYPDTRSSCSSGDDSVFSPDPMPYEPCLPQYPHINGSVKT

SMILES	inhibition [1]	inhibition [2]	inhibition [3]	inhibition [4]	inhibition [5]	inhibition [6]	inhibition [7]	inhibition [8]	inhibition [9]	inhibition [10]	inhibition [11]	inhibition [12]	inhibition [13]	inhibition [14]	inhibition [15]	inhibition [16]	inhibition [17]	inhibition [18]	inhibition [19]	inhibition [20]
O=S(=O)(CCOCc1ccc(-c2ccc3ncnc(Nc4ccc(OCc5cccc(F)c5)c(Cl)c4)c3c2)o1)c1ccccc1	6.76%	-0.47%	3.29%	1.15%	1.36%	11.6%	69.8%	27.5%	82.6%	-3.62%	-0.81%	0.82%	1.19%	1.05%	5.27%	-0.62%	3.75%	0.41%	6.24%	1.07%
CCCN1CCCC(c2ccc(Nc3nc(Nc4cc(F)ccc4C(N)=O)c4cc[nH]c4n3)c(OC)c2)C1 (centres undefined)	15.8%	6.2%	-1.82%	2.18%	4.67%	2.27%	3.37%	36.3%	75%	77.5%	84.4%	61.4%	81.3%	3.11%	3.44%	4.31%	5.74%	5.86%	4.56%	0.72%
c1ccc(Nc2ncc(-c3ccccc3)o2)cc1	12.9%	2.14%	6.32%	4.58%	5.49%	43.6%	8.36%	11%	16%	3.09%	0.57%	3.92%	4.9%	-1.19%	8.3%	6.37%	10.5%	7.27%	6.62%	2.33%
COc1ccc2ncnc(Nc3ccc(OCc4ccccc4)cc3)c2c1	6.18%	4.29%	1.66%	2.58%	0.41%	1.73%	30.9%	56.2%	85.1%	-1.28%	4.76%	0.67%	1.33%	1.89%	-1.53%	1.22%	2.56%	1.63%	2.3%	1.47%
COc1cccc(-n2ncc3c(N/N=C/c4ccc(C)cc4)ncnc32)c1	9.45%	2.7%	4.17%	3.6%	3.21%	2.26%	3.43%	6.09%	11.9%	8.13%	17.5%	5.32%	10.3%	4.11%	17.7%	9.23%	7.12%	9.56%	6.72%	4.16%
Nc1nccc(-c2c(-c3ccc(F)cc3)nn3cc(C(F)(F)F)ccc23)n1	5.83%	-0.56%	3.25%	0.18%	1.91%	2.01%	3.5%	2.34%	11.4%	5.04%	7.28%	5.08%	3.62%	-4.71%	-0.05%	0.61%	2.87%	6.31%	1.74%	-0.28%
COc1ccc(-c2nn3ncccc3c2-c2ccnc(Nc3cccc(C(F)(F)F)c3)n2)cc1	6.69%	3.95%	4.5%	0.66%	5.01%	3.15%	9.69%	25.8%	83.1%	0.8%	1.69%	3.15%	2.54%	1.38%	-1.86%	2.73%	0.17%	2.6%	4.58%	1.02%
N#Cc1cccc(Nc2nccc(-c3cnn4ncccc34)n2)c1	46.2%	4.19%	3.9%	5.63%	22.5%	1.23%	5.3%	8.57%	19.1%	9.92%	48.9%	7.07%	34.3%	4.73%	8.94%	7.31%	23.4%	9.72%	17.2%	-0.11%
CCS(=O)(=O)c1ccc(OC)c(Nc2ncc(-c3cccc(OC)c3)o2)c1	24.3%	3.22%	2.36%	3.32%	11.9%	-0.52%	0.18%	10.5%	22.1%	-0.2%	3.8%	1.8%	2.42%	9.22%	40.2%	30.9%	68.2%	28.7%	70%	2.6%
Cc1cc(O)cc(C)c1/C=C/c1cncc(C(=O)N(C)C)c1	22.5%	5.26%	5.69%	3.23%	7.53%	1.35%	-0.95%	9.24%	7.51%	3.43%	1.61%	1.75%	1.31%	1.31%	1.65%	4.82%	5.81%	3.74%	3.19%	-0.32%
Cc1ccc2c(c1)/C(=N/Nc1ccc(S(N)(=O)=O)cc1)C(=O)N2	-1.87%	2.46%	-0.26%	0.65%	0.71%	0.1%	-4.77%	6.45%	7.37%	1.02%	0.29%	-0.01%	0.85%	0.1%	4.71%	2.39%	27.2%	4.04%	26.5%	-1.85%
CS(=O)(=O)Nc1cccc(-c2ccc3c(NC(=O)C4CC4)n[nH]c3c2)c1	–	4.48%	-3.94%	0.62%	0.5%	0.54%	-4.31%	6.04%	8.34%	-0.81%	0.02%	0.9%	1.23%	-6.27%	0.55%	-3.44%	5.34%	1.56%	2.41%	-5.5%
Cc1cc(Cl)cc2c1NC(=O)C2=NNc1ccc(S(N)(=O)=O)cc1	1.31%	3.65%	1.13%	1.3%	1.46%	2.46%	3.15%	6.08%	6.7%	2.65%	5.08%	0.93%	0.42%	3.14%	2.77%	1.45%	3.49%	1.47%	0.97%	-0.13%
